Among all 420,000 compounds or so, about 50,000 (12%) were called active. A call without a number means that no potency is given here. Not shown: some 26% with an inconclusive outcome. The call rests on the fitted dose curve; in most records, active means well fitted inhibition curve with a large enough effect; inconclusive means small, poorly fitted or top-dose-only effect; inactive means flat fitted curve, though single readings scatter. The sample as a whole holds a higher share of actives than the screen did.
assay: qHTS for Inhibitors of human tyrosyl-DNA phosphodiesterase 1 (TDP1): qHTS in cells in presence of CPT; settings: chicken DT40 Tdp1-/-;hTDP1 cells + 20 nM CPT, ATP luminescence, 48 h; series mostly up to 46.2 µM; further: nearly all actives have a fitted effect of over 55% in size
In short: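 Cell growth measured by CellTiter-Glo luminescence after a minimum 48 h, 37 C compound exposure with 20 nM CPT in Tdp1-knockout DT40 cells stably expressing hTDP1, seeded 400/well; qHTS titration format.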
Potency means the concentration at half of the fitted maximal effect.

Compound | Potency
CC(=O)c1ccc(N=C2SCCCN2C(=O)C2CCCCC2)cc1 | inactive
Cc1cc(C)n2nc(C(=O)Nc3cccc(S(=O)(=O)N4CCOCC4)c3)nc2n1 | inactive
Cc1ccc(CN2C(=O)SC(Nc3ccccc3)C2=O)cc1 (centres undefined) | inactive
COc1cc2c(cc1OC)[C@@H](Cc1cc(OC)c(OC)c(OC)c1)[N+](C)(CCCOC(=O)CC/C=C/CCC(=O)OCCC[N+]1(C)CCc3cc(OC)c(OC)cc3[C@H]1Cc1cc(OC)c(OC)c(OC)c1)CC2 (some centres undefined) | inactive
CC1CCN(c2ccc([N+](=O)[O-])cc2C(N)=O)CC1 | inactive
CC(=O)c1c(C)[nH]c(C(=O)OCC(=O)Nc2c(C)cccc2C)c1C | 20.6 µM (active)
O=[N+]([O-])c1cc(S(=O)(=O)NCCc2ccccn2)ccc1Cl | inactive
CCS(=O)(=O)N1Cc2ccccc2CC1C(=O)Nc1nc2ccc(F)cc2s1 (centres undefined) | inactive
Cc1ccc(C(CNC(=O)Nc2cccc(C)c2)N2CCN(C)CC2)cc1 (centres undefined) | inactive
COc1ccc(NS(=O)(=O)c2ccc(Oc3c(C#N)cccc3C#N)cc2)cc1 | 10.3 µM (active)
CCC(C)NC(=O)C1c2ccccc2C(=O)N1Cc1ccccc1 (centres undefined) | inactive
CC(C#N)(NC(=O)CN1CCN(S(=O)(=O)c2cc(C(F)(F)F)ccc2Cl)CC1)C1CC1 (centres undefined) | inactive
CCOc1ccc(S(=O)(=O)N2CCC(C(=O)NCc3ccccn3)CC2)cc1Cl | inactive
Cc1nc2cc(NCc3cccs3)ccc2n1C | inactive
COc1ccc(Cn2c(=O)oc3ccccc32)cc1 | inactive
CCCCN(CCCC)CCCNC(=O)CN1C(=O)COc2ccc(S(=O)(=O)N3CCC(C)CC3)cc21 | 18.4 µM (active)
Cc1ccc2nc(-c3cccc(Br)c3)cc(C(=O)Nn3cnnc3)c2c1 | inactive
CNC(=O)NC(=O)CSc1nnc(-c2ccc(F)cc2)n1CC1CCCO1 (centres undefined) | inactive
CC(=O)Nc1ccc(S(=O)(=O)N2CCSCC2)cc1 | inactive
C/C(COc1ccccc1)=N\NC(=O)c1nnn(-c2nonc2N)c1-c1ccc(C)cc1 | inactive
CC1=CCC2C(=O)N(c3cccc(C(=O)NC(C)c4ccccc4)c3)C(=O)C2C1 (centres undefined) | inactive
CCc1cc(-c2nnn(CCC3COCCO3)c2CC)ccc1-c1cn(Cc2ccc3ccccc3c2)nn1 (centres undefined) | 5.8 µM (active)
O=C(Nc1ccc(C(=O)O)c(O)c1)c1ccccc1 | inactive
C[C@@H]1CN([C@H](C)CO)S(=O)(=O)c2ccc(C#C[C@@H](C)O)cc2O[C@@H]1CN(C)Cc1ccc(-c2ccccc2)cc1 | 11.6 µM (active)
CCCN(Cc1cc2cccc(C)c2[nH]c1=O)S(C)(=O)=O | inactive
O=C(Nc1nnc(Cc2ccc(Cl)cc2)s1)c1cccnc1 | inactive

Compound | Potency
CCCc1ccc(C(O)c2ncc(-c3cccc(OC)c3)[nH]2)cc1 (centres undefined) | 16.4 µM (active)
CCS(=O)(=O)N1Cc2ccccc2CC1C(=O)Nc1ccc(OC)cc1OC (centres undefined) | inactive
S=C(Nc1ccc(Br)cc1Cl)N1CCC2(CC1)OCCO2 | inactive
COc1ccc(CCNC(=O)C(=O)NCC2OCCN2S(=O)(=O)c2ccc(OC)c(C)c2)cc1 (centres undefined) | 18.4 µM (active)
COc1ccc(OC)c(-n2cc3c(=O)n(C)c(=O)n(C)c3c2)c1 | 16.4 µM (active)
O=C1c2ccccc2C(=O)c2c1cccc2N1CCN(CCO)CC1 | inactive
CCOC(=O)C1CCN(Cc2ccc(-c3ccccc3)cc2)CC1 | inactive
CCOc1ccc(NC(=O)CSc2ncnc3c2sc2ccccc23)cc1 | inactive
COc1cc(OC)c2c(c1)OC(=O)CC2c1cc(OC)c(OC)c(OC)c1 (centres undefined) | inactive
COc1cccc(-n2ccn(CC(=O)NCc3ccc(C)cc3)c(=O)c2=O)c1 | inactive
CC1CCN(c2ccc(C(=O)Nc3nnc(C4CC4)s3)cc2[N+](=O)[O-])CC1 | inactive
Brc1ccccc1/C=N/Nc1nc2ccccc2o1 | inactive
O=C(Nc1ccc(NC(=O)c2ccco2)c(Cl)c1)c1cccc([N+](=O)[O-])c1 | inactive
COC(=O)c1cccc(C(=O)N2CCCC(Nc3ccc4c(c3)OCCO4)C2)c1 (centres undefined) | inactive
CCCC1CCC(=NNC(=S)NCCc2ccccc2)CC1 (centres undefined) | 16.4 µM (active)
O=[N+]([O-])/C=C/c1ccc2c(ccn2Cc2ccccc2)c1 | 3.26 µM (active)
COc1ccc(-c2nc(CN3CCC(C(=O)NCc4ccccc4)CC3)c(C)o2)cc1OC | inactive
COc1ccc(CCn2c(=N)c(C(=O)NCC3CCCO3)cc3c(=O)n4cccc(C)c4nc32)cc1OC (centres undefined) | 5.17 µM (active)
COc1ccc(/C=C/c2noc(-c3ccccc3O)n2)cc1OC | inactive
CC1(C)CN(Cc2cccnc2)C(=O)[C@H]1CC(=O)Nc1ccc(Br)cc1 | inactive
O=C(CC1C(=O)NCCN1Cc1ccc(-c2ccccc2)cc1)NCC1CCOCC1 (centres undefined) | inactive
OCCC1CN(Cc2ccc3nsnc3c2)CCN1C1CCCC1 (centres undefined) | inactive
O=C1c2ccccc2S(=O)(=O)N1Cc1c(F)cccc1Cl | inactive
CC1(C)CC(=O)C=C(Nc2ccccc2)C1 | inactive
NS(=O)(=O)c1cccc(NC(=O)CC23CC4CC(CC(Br)(C4)C2)C3)c1 | inactive
CC(=O)NCCc1nc2cc(NC(=O)c3ccccc3)ccc2n1C | inactive

Compound | Potency
CC(=O)c1ccc(OCC(=O)N(C)C2CCS(=O)(=O)C2)cc1 (centres undefined) | inactive
CCc1ccc(CNC(=O)C2CCCN(c3nc4ccccc4o3)C2)cc1 (centres undefined) | inactive
CC1CN(C(=O)N2CCC(C(=O)NCc3cccs3)CC2)c2ccccc2O1 (centres undefined) | inactive
CC1CCC(NC(=O)c2ccc(N3CCCC3=O)cc2)CC1 (centres undefined) | inactive
CCC(=O)OCCNc1nc(-c2ccccc2)nc2ccccc12 | inactive
O=C1N(c2ccccc2)C(=Nc2ccccc2)SC12CC2 | inactive
CC(=O)NCC(=O)NC1CCCc2c1cnn2-c1ccccc1F (centres undefined) | inactive
COc1ccccc1Cc1nc(-c2ccc(C)cc2)no1 | inactive
C=CC[C@H](CC(=O)N(CCO)Cc1ccccc1)C(=O)N[C@@H](COC(=O)[C@@H](CC=C)Cc1ccc(F)cc1)Cc1ccccc1 | 23.1 µM (active)
CCOC(=O)N1CCN(Cc2nc3cc(NC(C)=O)ccc3n2C)CC1 | inactive
COc1ccc(/C=N/n2nnnc2N)cc1OC | inactive
CCCCCc1c(-c2ccc(OC)c(OC)c2)ncn1CCc1ccccc1OC | 2.31 µM (active)
CCN1C(=O)c2cccc3c(N)ccc1c23 | 11.6 µM (active)
CCCCN(C(=O)c1ccc(S(=O)(=O)N2CCOCC2)cc1)C1CCS(=O)(=O)C1 (centres undefined) | inactive
Cc1cc(C)cc(NS(=O)(=O)c2cc3c(cc2C)NC(=O)CO3)c1 | 16.4 µM (active)
Cc1cc(C(=O)OC(C)C(=O)NC2CCCCC2C)c(C)o1 (centres undefined) | inactive
CC(C)c1ccc(Cn2c(COc3ccccc3)nc3ccccc32)cc1 | 18.4 µM (active)
Cc1cc(C)nc(N/N=C/c2c(CO)cnc(C)c2O)n1 | inactive
O=C(NCCNc1ccccc1[N+](=O)[O-])c1ccccc1F | inactive
O=C(COC(=O)CNS(=O)(=O)c1ccc(F)c(F)c1F)NC1CCCC1 | inactive
COc1ccc(C(=O)N2CCCN(C)CC2)c(OC)c1 | inactive
C=CCOc1ccccc1NC(=O)CN1C(=O)CNC1=O | inactive
Cc1ccc(-n2ncc3c2CCCC3NC(=O)c2cnccn2)cc1C (centres undefined) | 20.6 µM (active)
COc1ccc(NC(=O)N2CCCC(c3nc(-c4ccc(F)cc4)no3)C2)cc1 (centres undefined) | inactive
O=S(=O)(Cc1cc(Sc2ccccc2)nc(-c2ccccc2)n1)c1ccccc1 | 23.1 µM (active)
COc1cc(NC(=O)c2[nH]cnc2C(N)=O)cc(C(=O)Nc2cccc(C(F)(F)F)c2)c1 | 20.6 µM (active)

Compound | Potency
O=C(NN=CC=Cc1ccccc1)C(O)C(O)C(=O)NN=CC=Cc1ccccc1 (centres undefined) | inactive
O=C(c1ccccc1F)N1CCN(S(=O)(=O)c2ccc(Br)cc2)CC1 | inactive
CN(C)C(=O)c1cccc(-c2cnc3sc(NCc4ccc5c(c4)OCO5)nn23)c1 | 16.4 µM (active)
Cc1ccccc1OC/C(O)=C(\C#N)c1nc2ccccc2[nH]1 | inactive
CC(=O)N1CCC2(CCCN(c3ncccn3)C2)CC1 | inactive
CCOc1cc(C=NNC(=O)CCCC(=O)NN=Cc2ccc(O)c(OCC)c2)ccc1O | inactive
Cc1cc(C)cc(NS(=O)(=O)Cc2ccccc2)c1 | inactive
O=C(Cn1nnc2ccccc2c1=O)Nc1cc(C(F)(F)F)ccc1N1CCOCC1 | inactive
O=C(NC(=S)Nc1ccc(Br)cc1F)C1CCCCC1 | inactive
COc1ccc(C(=O)CCc2ccccc2O)c(OC)c1 | inactive
CS(=O)(=O)Nc1ccc(C2=NN(S(C)(=O)=O)C(c3cccs3)C2)cc1 (centres undefined) | inactive
O=Cc1c(Cl)cccc1Cl | inactive
CCOC(=O)c1ccc(NC(=S)N2CCCC2)cc1 | inactive
CCCCn1c(N)c(N(CCOC)C(=O)COc2c(C)cccc2C)c(=O)[nH]c1=O | inactive
COc1ccc(N2CCN(c3cc(C)nc4nncn34)CC2)cc1 | 13 µM (active)
O=C(Nc1nccs1)C1CCCN1S(=O)(=O)c1cccc2cccnc12 (centres undefined) | inactive
CCc1ccc[n+](-c2nc([O-])sc2C=O)c1 | inactive
Cc1ccc(Nc2nc(CSc3nnnn3-c3ccccc3)cc(=O)[nH]2)cc1 | 23.1 µM (active)
COc1ccc(C(=O)Nc2onc3c2CCCC3)cc1 | inactive
CSCCC(=O)N1CCCC(CNC(=O)c2ccccc2Cl)C1 (centres undefined) | inactive
Cc1nn(-c2ccccc2)nc1C(=O)OCC(=O)N1CCCCC1C (centres undefined) | inactive
O=C(c1ccc(F)cc1)N1CCC(C(=O)N2CCN(S(=O)(=O)c3ccccc3Br)CC2)CC1 | inactive
O=C(COc1ccc(Cl)cc1)Nc1ccc2oc(=O)ccc2c1 | inactive
CCOC(=O)CSc1nnc(CNc2ccc(F)cc2)o1 | inactive
CC1CCN(C2=NC(=O)/C(=C/c3cn[nH]c3-c3ccccc3)S2)CC1 | inactive
CCn1cc(/C=C(\NC(=O)c2cc(OC)c(OC)c(OC)c2)C(=O)N2CCN(C)CC2)c2ccccc21 | inactive
